Bioassay records as filed in PubChem BioAssay.
Compounds with a hit are over-represented: about 3.1% of the library has one in this group of screens.
PLK1 PBD inh: inhibitors of human PLK1 polo-box domain binding; P53350; Plk1 PBD binding of FITC phosphopeptide, fluorescence polarization; Potency, µM, hits mostly inhibitors; hit rate 2.8% among 360,000; AID 720504; note: series mostly up to about 57 µM; nearly all actives have a fitted effect of over 65% in size
VDR inhibitor: inhibitors of human vitamin D receptor; P11473; VDR-SRC2-3 peptide fluorescence polarization, 2 h; Potency, µM, most hits filed as inhibitors; hit rate 0.93% among 400,000
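Measured by FP: displacement of SRC2-3 coactivator peptide from VDR by library compounds, following a two-hour ambient incubation.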
PI4K2A block: inhibitors of human PI4K2A. purified PI4K2A, ADP-Glo luminescence, 1 h; active compounds read low. activity change, negative = inhibition, % at 76.9 µM. hit rate 0.13% among 420,000; in the data active = activity change below about -50%; inconclusive = mostly about -30% to -49%
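In this quantitative HTS, ADP production by PI4K2A was quantified luminescently after 1 h at ambient temperature; 100 microM adenosine served as plate-quality control.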
GLS inh: glutaminase GLS (human) inhibition; GLS enzymatic activity, qHTS titration; Potency, µM (titrated, usually from 45.5 µM), actives largely listed as inhibitors; hit rate 0.21% among 410,000; AID 624170
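Coupled fluorescence readout: glutamate oxidase/HRP/Amplex Red detect glutamate formed by hKGA from L-glutamine (1 mM solution added). Buffer 45 mM KH2PO4 pH 8.2, 0.02% Tween-20; reads at t0 and 30 min RT.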
KAT2A inh: blocks human GCN5L2 histone acetyltransferase | Q92830 | GCN5L2 HAT assay, ThioGlo1 CoA-SH fluorescence | Potency, µM (titrated, usually from 58.9 µM), hits mostly inhibitors | hit rate 0.21% among 390,000 | AID 504327
Target sequence (Q92830 whole entry, looked up): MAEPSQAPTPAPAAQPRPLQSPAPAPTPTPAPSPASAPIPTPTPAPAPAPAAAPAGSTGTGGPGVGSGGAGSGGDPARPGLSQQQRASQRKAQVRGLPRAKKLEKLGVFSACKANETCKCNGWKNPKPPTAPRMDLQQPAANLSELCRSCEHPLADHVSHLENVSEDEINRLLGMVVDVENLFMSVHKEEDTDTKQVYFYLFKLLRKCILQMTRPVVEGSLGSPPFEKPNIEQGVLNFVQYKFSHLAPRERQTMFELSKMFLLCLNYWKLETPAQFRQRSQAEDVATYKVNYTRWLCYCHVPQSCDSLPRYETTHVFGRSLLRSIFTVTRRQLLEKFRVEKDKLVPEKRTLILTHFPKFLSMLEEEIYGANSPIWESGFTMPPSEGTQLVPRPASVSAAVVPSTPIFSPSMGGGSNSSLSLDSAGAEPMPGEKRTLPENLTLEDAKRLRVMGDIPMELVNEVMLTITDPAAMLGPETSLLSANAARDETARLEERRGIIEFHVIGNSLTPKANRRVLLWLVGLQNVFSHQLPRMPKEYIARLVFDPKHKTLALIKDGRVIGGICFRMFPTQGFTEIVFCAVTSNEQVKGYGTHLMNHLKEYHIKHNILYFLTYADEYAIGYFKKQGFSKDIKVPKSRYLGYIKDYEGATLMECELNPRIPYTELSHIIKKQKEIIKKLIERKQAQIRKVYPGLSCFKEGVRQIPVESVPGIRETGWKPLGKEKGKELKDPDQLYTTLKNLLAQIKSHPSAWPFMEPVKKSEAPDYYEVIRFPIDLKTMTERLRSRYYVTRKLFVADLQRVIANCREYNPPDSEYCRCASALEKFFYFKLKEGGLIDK
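Free CoA generated was detected with ThioGlo1 (50uM) fluorescence at Ex340nm/Em540nm, read immediately and after 20 min at room temperature. Enzyme, 20 nM in HEPES pH 7.5 buffer, saw compounds 15 min before adding 75uM H3(1-25) peptide and 70uM acetyl-CoA.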
VDR inh confirm: confirmation of human vitamin D receptor inhibitors | shares compounds with VDR inhibitor | VDR-coactivator inhibition assay, qHTS confirmation | Potency, µM, most hits filed as inhibitors | hit rate 89% among 840 | AID 602199
VDR FP fluor: confirmation of human VDR-coactivator binding inhibitors, fluorescein label | shares compounds with VDR inhibitor | VDR-coactivator binding, fluorescein fluorescence polarization | Potency, µM (titrated, usually from 57.1 µM), usual class: inhibitors | hit rate 48% among 840
VDR bla: VDR (human) inhibition, cell-based beta-lactamase validation; VDR beta-lactamase reporter cells, FRET ratio; cells co-treated with VDR agonist LG190178; AID 602202; shares compounds with VDR inhibitor; hit rate 23% among 840; Potency, µM (highest dose often 46.1 µM), usual class: inhibitors
VDR cytotox: cytotoxic in counter-screen for VDR inhibitors | shares compounds with VDR inhibitor | cytotoxicity counter-screen, cell viability, qHTS | Potency, µM (top dose mostly 48.3 µM), hits mostly cytotoxic | hit rate 18% among 840; note: nearly all actives have a fitted effect of over 75% in size
GLS hit conf: glutaminase (human) inhibition, hit confirmation. 35 tested, under 10 active. Potency, µM (highest dose often 46.1 µM), most hits filed as inhibitors. biochemical glutaminase enzyme inhibition assay. shares compounds with GLS inh; calls by dose curve
GLS HRP counter: counter-screen for glutaminase inhibitors: HRP coupled enzyme inhibition | shares compounds with GLS inh | HRP/glutamate oxidase coupled Amplex Red fluorescence counterscreen | activity change, negative = inhibition, % at 46.1 µM | 35 tested, under 10 active
HEK293 tox: counter-screen for glutaminase inhibitors: HEK-293 cytotoxicity | shares compounds with GLS inh | HEK-293 viability, CellTiter-Glo luminescence, 24 h | activity change, negative = cytotoxicity, % at 46.1 µM | 35 tested, under 10 active
TbPYK confirm: confirmation of Trypanosoma brucei pyruvate kinase inhibitors | recombinant TbPYK, Kinase-Glo ATP luminescence | Potency, µM (doses to about 76.9 µM), hits mostly inhibitors | shares compounds with PLK1 PBD inh | hit rate 67% among 890; note: nearly all actives have a fitted effect of over 70% in size
TbPYK orthogonal: TbPYK inhibition, orthogonal confirmation; shares compounds with PLK1 PBD inh; recombinant TbPYK, ADP-Glo luminescence, 60 min; Potency, µM (highest dose often 76.9 µM), most hits filed as inhibitors; hit rate 62% among 890; note: nearly all actives have a fitted effect of over 75% in size
Hits are given with their value; . = inactive; ? = inconclusive; / = not tested or not shown. Unless noted, calls come from the whole dose curve; as a rule, active = well fitted curve in the direction sought with a large enough effect; inconclusive = small, poorly fitted or top-dose-only effect, or another doubt; inactive = no such curve, though single readings can be large; an effect the other way counts as inactive or inconclusive.

SMILES	PLK1 PBD inh	VDR inhibitor	PI4K2A block	GLS inh	KAT2A inh	VDR inh confirm	VDR FP fluor	VDR bla	VDR cytotox	TbPYK confirm	TbPYK orthogonal	others
CCOc1cc(/C=C2/SC(=S)N(CC(=O)O)C2=O)ccc1OC(=O)c1cccs1	?	?	.	.	.	/	/	/	/	/	/
O=C(CNC(=O)c1ccccc1)NCC(=O)OCC(=O)c1ccc2ccccc2c1	/	.	/	/	/	/	/	/	/	/	/
CCOC(=O)c1sc(NC(=O)CSc2nc(C)cc(C)n2)c(C#N)c1C	.	.	.	.	.	/	/	/	/	/	/
CN(Cc1ccco1)c1cc(-c2cccc(C#N)c2)ncn1	/	?	/	/	.	/	/	/	/	/	/
O=C(O)c1ccccc1NS(=O)(=O)c1cccc(NS(=O)(=O)c2cc(Br)ccc2Br)c1	?	.	.	?	.	/	/	/	/	/	/	GLS hit conf=?;GLS HRP counter=.;HEK293 tox=.
C[C@H](O)[C@@H]1CN2CCc3c([nH]c4c(-c5ccc6c(c5)OCO6)cccc34)[C@@H]2C[C@@H]1N(C)C(=O)c1ccccc1F	/	/	.	/	/	/	/	/	/	/	/
COCCCn1c(-c2ccco2)nc2ccccc2c1=O	.	.	.	.	.	/	/	/	/	/	/
O=C1N=c2ccccc2=C1c1c(O)n(-c2cccc(F)c2)[nH]c1=O	5.3µM	71µM	.	?	.	6	?	.	.	3.5µM	7.9µM
CC1(C)CC(=O)C2=C(C1)OC1=C(C(=O)CC(C)(C)C1)C2c1ccc(O)cc1O	3.5µM	8.9µM	.	.	.	6.7	?	16µM	?	28µM	?
CC1(C)CC(=O)C(C(C2=C(O)CC(C)(C)CC2=O)c2ccc(Br)s2)C(=O)C1 (centres undefined)	1.9µM	10µM	?	.	.	4.2	2.8µM	.	?	14µM	28µM
Cc1cccc(C(=O)Oc2csc(=S)n2C(=O)c2cccc(C)c2)c1	4.7µM	?	.	?	.	8.9	2.8µM	.	.	1.3µM	2.5µM
CC(=O)Nc1ccc(NC(=O)c2ccc(COc3ccccc3)cc2)cc1	.	.	.	.	.	/	/	/	/	/	/
CCC(=O)N(CC)C1=C(O)c2ccccc2C(=O)C1=O	24µM	79µM	.	.	.	?	?	?	?	.	25µM
Cc1ccc(-c2cc(C(=O)O)c3cc(Br)ccc3n2)o1	12µM	32µM	.	.	?	27	?	.	.	11µM	14µM
O=C(c1ccc2nc(Cc3ccccc3F)oc2c1)N1CCCC1	.	.	.	.	.	/	/	/	/	/	/
CCN1CCN(C(=S)c2ccc(Cl)cc2)CC1	2.1µM	35µM	.	?	.	9.5	?	.	.	0.25µM	1.6µM
CCOC(=O)C(C)(C)N(Cc1ccccc1C)S(=O)(=O)c1ccc(Cl)c([N+](=O)[O-])c1	.	.	.	.	.	/	/	/	/	.	.
COc1ccc(S(=O)(=O)N2CCOCC2)cc1NC(=O)CSc1nc(C)c(C)c(C)n1	?	.	.	.	.	/	/	/	/	/	/
O=C(NCCNC(=O)c1ccccc1Cl)c1ccco1	?	.	.	.	.	/	/	/	/	/	/
Cc1ccc(S(=O)(=O)Nc2ccc(O)c3ccccc23)c(C)c1	4.2µM	28µM	?	7.9µM	.	11	10µM	.	?	/	/	GLS hit conf=?;GLS HRP counter=.;HEK293 tox=.
O=S1(=O)C=C(Sc2nnc(-c3ccccc3)o2)c2ccccc21	1.9µM	?	.	.	.	2.2	1.6µM	?	12µM	20µM	22µM
O=[N+]([O-])c1ccccc1-c1ccc(C(=S)N2CCCC2)o1	2.7µM	40µM	.	.	.	21	?	.	.	18µM	32µM
Cc1ccc(S(=O)(=O)Nc2ccc(-c3ccc(N4CCCCCC4)nn3)cc2)c(C)c1	/	.	.	.	.	/	/	/	/	/	/
Nc1nc(Sc2ccc(C(F)(F)F)cc2[N+](=O)[O-])n[nH]1	.	.	.	.	.	/	/	/	/	/	/
O=C(O)/C=C/C(=O)c1ccc2c(c1)NC(=O)CO2	?	22µM	.	.	.	9.5	?	.	.	16µM	16µM
SMILES	PLK1 PBD inh	VDR inhibitor	PI4K2A block	GLS inh	KAT2A inh	VDR inh confirm	VDR FP fluor	VDR bla	VDR cytotox	TbPYK confirm	TbPYK orthogonal	others
CCC(=O)NC1=C(Cl)C(=O)C(NC(=O)CC)=C(Cl)C1=O	1.7µM	14µM	?	?	28µM	6.7	5µM	15µM	13µM	0.25µM	0.4µM
COc1ccc(C(=O)/C=C/C(=O)N(CC(=O)NC2CCCCC2)Cc2cccs2)c(O)c1	6.7µM	45µM	.	.	.	15	?	7.3µM	15µM	4.5µM	14µM
Cc1cccc2cc3c(nc12)SC(=NCC1CCCO1)N(Cc1ccco1)C3 (centres undefined)	24µM	?	.	.	.	14	6.3µM	21µM	?	?	32µM
N#C/C(=C\c1ccc(N2CCOCC2)o1)c1nc2ccccc2[nH]1	.	.	.	.	.	/	/	/	/	/	/
O=C1C=C(c2ccccc2)C(=O)N1Nc1ccccc1	8.4µM	?	.	?	.	5.6	7.9µM	21µM	?	16µM	25µM
Cc1ccc(S(=O)(=O)N2CCc3ccccc3C2)cc1	.	.	.	.	.	/	/	/	/	/	/
COCCN(CC(=O)NC1CCCCC1)C(=O)/C=C/C(=O)c1ccc(OC)cc1O	21µM	16µM	.	.	.	9.5	?	21µM	?	7.1µM	13µM
COc1ccc(Cn2c(C(=O)O)c(CNCCc3ccccc3Cl)c3ccc(C)cc32)cc1	/	.	.	.	.	/	/	/	/	/	/
COC(=O)c1ccc2c(=O)n(CCCCCC(=O)NCc3ccc(Cl)cc3)c(=O)[nH]c2c1	/	.	.	.	.	/	/	/	/	/	/
CCc1ccc(-n2nc(C)c3c(C)cc(=O)n(CC(=O)NCc4ccc(C)cc4)c32)cc1	/	.	.	.	.	/	/	/	/	/	/
